Drawing on PubChem BioAssay (EPA / NIEHS), this text covers outcome and AC50 for three compounds.

A word on the AC50: it is the midpoint of the concentration-response curve, whichever way the signal moves.

What all share (details): mRNA level, 48 h; actives raise or lower the signal
Read-out in assay [1]: ATP-citrate lyase (ACLY), ACLY (gene 47)
Kind of assay: LTEA_HepaRG_ACLY: Life Technologies and Expression Analysis (LTEA) Assay for ATP-citrate lyase (ACLY) using HepaRG (AID 2283466). The essentials: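 Differentiated human HepaRG cells in serum-free induction medium exposed 48 h, in duplicate, to eight half-log concentrations from 100 uM top in 0.5% DMSO; ACLY mRNA measured by qRT-PCR, normalized to ACTB, GAPDH, POLR2A, fitted bidirectionally versus DMSO.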

Read-out in assay [2]: Peroxisomal acyl-coenzyme A oxidase 1 (ACOX1) gene, ACOX1 (gene 51)
Nature of the assay: LTEA_HepaRG_ACOX1: Life Technologies and Expression Analysis (LTEA) Assay for Peroxisomal acyl-coenzyme A oxidase 1 (ACOX1) gene using HepaRG (AID 2283467). The essentials: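 Differentiated human HepaRG cells were exposed in duplicate for 48 h in serum-free induction medium to eight half-log concentrations up to 100 uM in 0.5% DMSO. ACOX1 mRNA was then quantified by TaqMan qRT-PCR, normalized to ACTB, GAPDH and POLR2A.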

Read-out in assay [3]: Alkaline Phosphatase, Placental (ALPP) gene, ALPP (gene 250)
Kind of assay: LTEA_HepaRG_ALPP: Life Technologies and Expression Analysis (LTEA) Assay for Alkaline Phosphatase, Placental (ALPP) gene using HepaRG (AID 2283468). The essentials:
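Expression of ALPP was quantified by qRT-PCR against three housekeeping genes in human HepaRG cultures treated for 48 h with an eight-point concentration series up to 100 uM. Activity in either direction was fitted relative to 0.5% DMSO.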

Read-out in assay [4]: Bcl-2 (BAD) gene, BAD (gene 572)
Kind of assay: LTEA_HepaRG_BAD: Life Technologies and Expression Analysis (LTEA) Assay for Bcl-2 (BAD) gene using HepaRG (AID 2283469). The essentials: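 Differentiated human HepaRG cells in serum-free induction medium were exposed in duplicate for 48 h to eight concentrations (top 100 uM, half-log steps, 0.5% DMSO). BAD mRNA was quantified by qRT-PCR normalised to ACTB, GAPDH and POLR2A, with bidirectional fitting versus DMSO.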

Read-out in assay [5]: Bcl-2 (BAX) gene, BAX (gene 581)
Kind of assay: LTEA_HepaRG_BAX: Life Technologies and Expression Analysis (LTEA) Assay for Bcl-2 (BAX) gene using HepaRG (AID 2283470). Put shortly: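 HepaRG (human liver), 48 h exposure, duplicate wells. 8-pt curve, half-log from 100 uM, 0.5% DMSO. BAX transcript by TaqMan qRT-PCR; ACTB/GAPDH/POLR2A normalization; gain or loss vs DMSO baseline.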

Read-out in assay [6]: adenosine kinase (ADK) gene, ADK (gene 132)
Kind of assay: LTEA_HepaRG_ADK: Life Technologies and Expression Analysis (LTEA) Assay for adenosine kinase (ADK) gene using HepaRG (AID 2283471). The essentials: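 Differentiated HepaRG cells dosed 48 h in serum-free induction medium, 0.5% DMSO vehicle, eight half-log concentrations from 100 uM, in duplicate. ADK mRNA by TaqMan qRT-PCR normalised to ACTB, GAPDH, POLR2A; bidirectional fit versus DMSO.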

Read-out in assay [7]: Alpha-fetoprotein (AFP) gene, AFP (gene 174)
Nature of the assay: LTEA_HepaRG_AFP: Life Technologies and Expression Analysis (LTEA) Assay for Alpha-fetoprotein (AFP) gene using HepaRG (AID 2283472). The essentials:
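HepaRG, single lot; 48 h post-plating -> serum-free induction medium; cpd 8-pt, 100 uM top, half-log, 0.5% DMSO, duplicate, 48 h. RNA -> qRT-PCR AFP, norm ACTB/GAPDH/POLR2A. Bidirectional fit vs DMSO.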

Read-out in assay [8]: BCL2L11 (gene 10018)
Kind of assay: LTEA_HepaRG_BCL2L11: Life Technologies and Expression Analysis (LTEA) Assay for Bcl-2 (BCL2L11) gene using HepaRG (AID 2283473). Put shortly:
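Cells were plated, cultured 48 h, switched to serum-free induction medium, then dosed in duplicate for 48 h at eight half-log concentrations up to 100 uM. Lysates underwent RNA isolation and TaqMan qRT-PCR; gain or loss versus DMSO was fitted.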

Read-out in assay [9]: Apolipoprotein A-V (APOA5) gene, APOA5 (gene 116519)
Kind of assay: LTEA_HepaRG_APOA5: Life Technologies and Expression Analysis (LTEA) Assay for Apolipoprotein A-V (APOA5) gene using HepaRG (AID 2283474). Put shortly:
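Human liver HepaRG cells are treated 48 h with test chemicals (100 uM top, half-log dilutions, 0.5% DMSO). APOA5 mRNA induction or loss is measured by qRT-PCR relative to vehicle.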

Read-out in assay [10]: Apoptosis regulator Bcl-2 (Homo sapiens) (UniProt P10415)
Nature of the assay: LTEA_HepaRG_BCL2: Life Technologies and Expression Analysis (LTEA) Assay for Bcl-2 gene using HepaRG (AID 2283475). The essentials:
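HepaRG, plated 48 h then switched to serum-free induction medium; dosed 48 h, 8 conc. (max 100 uM, half-log steps), duplicate, 0.5% DMSO. Lysis in RLT, RNA isolated, TaqMan qRT-PCR for BCL2; ACTB/GAPDH/POLR2A normalisation; bidirectional fit vs DMSO.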

Read-out in assay [11]: Bcl-2 (BID) gene, BID (gene 637)
Kind of assay: LTEA_HepaRG_BID: Life Technologies and Expression Analysis (LTEA) Assay for Bcl-2 (BID) gene using HepaRG (AID 2283476). The essentials:
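Transcript levels of BID, measured by qRT-PCR and normalized to three housekeeping genes, were fitted bidirectionally against DMSO controls. Cells were HepaRG, dosed 48 h at up to 100 uM.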

Read-out in assay [12]: Caspase-3 (Homo sapiens) (UniProt P42574)
Nature of the assay: LTEA_HepaRG_CASP3: Life Technologies and Expression Analysis (LTEA) Assay for cysteine-aspartic acid protease (CASP3) using HepaRG (AID 2283477). The essentials: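 In HepaRG liver cells dosed for 48 h at up to 100 uM (eight-point, duplicate), CASP3 expression changes are scored by qRT-PCR. Activity is fitted in both directions with 0.5% DMSO as baseline.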

Read-out in assay [13]: Cytochrome P450 (CYP24A1), CYP24A1 (gene 1591)
Kind of assay: LTEA_HepaRG_CYP24A1: Life Technologies and Expression Analysis (LTEA) Assay for Cytochrome P450 (CYP24A1) using HepaRG (AID 2283478). Put shortly: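 Human liver HepaRG cultures receive each chemical for 48 h across an eight-point half-log series topping at 100 uM in 0.5% DMSO. Induction or suppression of CYP24A1 mRNA is scored relative to vehicle after housekeeping-gene normalization.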

Read-out in assay [14]: Cytochrome P450 (CYP1A2), CYP1A2 (gene 1544)
Kind of assay: LTEA_HepaRG_CYP1A2: Life Technologies and Expression Analysis (LTEA) Assay for Cytochrome P450 (CYP1A2) using HepaRG (AID 2283479). Put shortly: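 Assesses CYP1A2 mRNA in human HepaRG liver cells after 48 h chemical exposure at up to 100 uM. Values come from qRT-PCR with bidirectional curve fitting relative to DMSO.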

Read-out in assay [15]: cysteine-aspartic acid protease (CASP8), CASP8 (gene 841)
Kind of assay: LTEA_HepaRG_CASP8: Life Technologies and Expression Analysis (LTEA) Assay for cysteine-aspartic acid protease (CASP8) using HepaRG (AID 2283480). Put shortly: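 Differentiated human HepaRG cells, plated 48 h then switched to serum-free induction medium, were exposed in duplicate for 48 h to 8 half-log concentrations up to 100 uM in 0.5% DMSO. CASP8 mRNA was quantified by qRT-PCR, normalized to ACTB/GAPDH/POLR2A.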

Read-out in assay [16]: Cytochrome P450 (CYP2B6), CYP2B6 (gene 1555)
Kind of assay: LTEA_HepaRG_CYP2B6: Life Technologies and Expression Analysis (LTEA) Assay for Cytochrome P450 (CYP2B6) using HepaRG (AID 2283481). Put shortly:
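Using 48 h treatment of HepaRG cells in serum-free induction medium, concentrations spanned half-log steps from 100 uM in 0.5% DMSO vehicle. CYP2B6 mRNA induction or loss is scored by qRT-PCR against DMSO.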

Read-out in assay [17]: Cytochrome P450 2C19 (Homo sapiens) (UniProt P33261)
Nature of the assay: LTEA_HepaRG_CYP2C19: Life Technologies and Expression Analysis (LTEA) Assay for CYP2C19 using HepaRG (AID 2283482). Put shortly:
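Human HepaRG liver cells received test chemicals for 48 h (highest 100 uM, half-log dilutions in 0.5% DMSO). CYP2C19 mRNA induction or loss is read by multiplexed qRT-PCR and fitted in both directions versus vehicle.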

Read-out in assay [18]: CYP2C8 (gene 1558)
Nature of the assay: LTEA_HepaRG_CYP2C8: Life Technologies and Expression Analysis (LTEA) Assay for CYP2C8 using HepaRG (AID 2283483). The essentials:
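Differentiated human HepaRG cells were exposed for 48 h in serum-free induction medium to eight half-log concentrations up to 100 uM in 0.5% DMSO, in duplicate. CYP2C8 mRNA was measured by TaqMan qRT-PCR, normalized to ACTB, GAPDH and POLR2A, and fitted bidirectionally against DMSO.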

Read-out in assay [19]: CYP2C9 (gene 1559)
Nature of the assay: LTEA_HepaRG_CYP2C9: Life Technologies and Expression Analysis (LTEA) Assay for CYP2C9 using HepaRG (AID 2283484). Put shortly:
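Differentiated human HepaRG cells were exposed 48 h in serum-free induction medium to eight half-log concentrations up to 100 uM in 0.5% DMSO. CYP2C9 mRNA was measured by qRT-PCR, normalized to ACTB, GAPDH and POLR2A, and fitted bidirectionally against DMSO.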

Read-out in assay [20]: CYP2E1 (gene 1571)
Kind of assay: LTEA_HepaRG_CYP2E1: Life Technologies and Expression Analysis (LTEA) Assay for CYP2E1 using HepaRG (AID 2283485). Put shortly:
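Human liver line HepaRG, plated 48 h, then serum-free induction medium + chemical x 48 h; 8-pt CRC from 100 uM, half-log, 0.5% DMSO, n=2. Readout: CYP2E1 mRNA qRT-PCR vs ACTB/GAPDH/POLR2A; bidirectional fit vs DMSO.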

Molecules are shown by their SMILES. The source made the active and inactive calls. Rule for the calls: active = hit-call score of the fitted dose curve at least 0.9, where 1 is the maximum; inactive = score below 0.9.

Sequence of Cytochrome P450 2C19 (Homo sapiens) (P33261 whole entry, looked up): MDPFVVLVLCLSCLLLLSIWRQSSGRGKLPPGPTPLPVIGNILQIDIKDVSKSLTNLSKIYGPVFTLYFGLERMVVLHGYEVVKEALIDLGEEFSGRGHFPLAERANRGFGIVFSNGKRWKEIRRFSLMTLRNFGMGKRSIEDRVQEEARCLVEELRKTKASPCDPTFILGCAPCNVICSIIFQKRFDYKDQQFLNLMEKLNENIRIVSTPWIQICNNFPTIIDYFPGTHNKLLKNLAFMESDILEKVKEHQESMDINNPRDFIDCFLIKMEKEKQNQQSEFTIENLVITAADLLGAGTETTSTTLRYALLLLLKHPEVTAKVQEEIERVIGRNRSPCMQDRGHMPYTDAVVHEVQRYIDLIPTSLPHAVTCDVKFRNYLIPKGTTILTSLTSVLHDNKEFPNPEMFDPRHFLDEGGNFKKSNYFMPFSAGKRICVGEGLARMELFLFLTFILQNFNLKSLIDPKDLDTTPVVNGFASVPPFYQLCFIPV
Sequence of Caspase-3 (Homo sapiens) (P42574 whole entry, looked up): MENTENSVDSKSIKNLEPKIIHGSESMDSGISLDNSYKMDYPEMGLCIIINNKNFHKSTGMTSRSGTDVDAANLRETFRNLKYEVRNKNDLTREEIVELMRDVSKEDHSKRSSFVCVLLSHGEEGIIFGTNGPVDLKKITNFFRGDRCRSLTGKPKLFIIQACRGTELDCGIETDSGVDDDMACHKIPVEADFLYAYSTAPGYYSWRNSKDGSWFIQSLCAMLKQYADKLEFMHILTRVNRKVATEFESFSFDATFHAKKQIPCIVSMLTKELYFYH
Sequence of Apoptosis regulator Bcl-2 (Homo sapiens) (P10415 whole entry, looked up): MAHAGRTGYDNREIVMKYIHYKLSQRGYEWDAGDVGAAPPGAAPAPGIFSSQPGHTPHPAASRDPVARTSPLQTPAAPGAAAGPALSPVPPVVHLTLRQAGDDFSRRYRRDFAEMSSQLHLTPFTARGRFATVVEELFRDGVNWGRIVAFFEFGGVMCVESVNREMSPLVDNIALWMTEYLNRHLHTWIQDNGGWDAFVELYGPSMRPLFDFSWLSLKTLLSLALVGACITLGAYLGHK

Consider `O=C(NC(=O)c1c(F)cccc1F)Nc1cc(Cl)c(OC(F)(F)C(F)F)c(Cl)c1`, for which the compound was classed as inactive in [1], in assay [2], in assay [3], in assay [4], in assay [5] and in [6]. The result in [7], in assay [8], in [9], in [10], in assay [11] and in assay [12] was inactive. Also, the outcome in assay [13], in assay [15], in [16], in [17], in assay [18] and in assay [19] was inactive. Moreover, the AC50 in assay [14] is 3630 nM (active); in assay [20] it was 11600 nM (active).

As to `CCC(C)(c1ccc(O)cc1)c1ccc(O)cc1`, the call in assay [1], in [2], in assay [3], in assay [4], in assay [5] and in assay [6] was inactive. Moreover, the compound was classed as inactive in assay [8], in assay [9], in assay [10], in assay [11], in [12] and in [13]. The call in assay [15], in assay [16], in assay [17], in [18], in [19] and in [20] was inactive. Moreover, the half-maximal activity concentration (AC50) was 50000 nM (active) in assay [7] and 89200 nM (active) in assay [14].

As to `CCC(C)c1cc([N+](=O)[O-])cc([N+](=O)[O-])c1O` (stereo not given), the call in assay [1], in [4], in assay [12] and in assay [13] was inactive. For the same compound, the AC50 in [2] is 1400 nM (active); in assay [3] it was 1580 nM (active); in [5] it was 7230 nM (active); in assay [6] it was 2240 nM (active); in [7] it was 2350 nM (active); in assay [8], 1390 nM (active). The AC50 in assay [9] was 1580 nM (active); in assay [10], 12300 nM (active); in assay [11], 2420 nM (active); in assay [14], 2660 nM (active); in assay [15], 4000 nM (active); in assay [16] it was 1320 nM (active). Also, the AC50 in assay [17] was 2120 nM (active); in assay [18] it was 2600 nM (active); in assay [19], 1710 nM (active); in assay [20], 1220 nM (active).
